Measured values reported in the supplement of paper PMC4723716.

System: Plasmodium falciparum NF54 gametocytes
Assay: viability index relative to DMSO control (fraction); higher = less gametocyte killing
Details: 12.5 µM, incubation time: 72 h
Summary of the method: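 In 384-well plates, compound at 12.5 µM was incubated for 72 hr at 37°C under low oxygen with P. falciparum NF54 gametocytes of each stage (I–V) at 0.50% gametocytemia and 1.25% hematocrit in 40 µl of serum-containing medium. Staining used 5 µl of 5 µM MitoTracker Red CMXRos for 20 min, then 5 µl was moved into 40 µl of 500 nM dye in serum-free medium and imaged after 30 min. Dividing the gametocyte particle count by the plate mean of solvent-only wells gave the viability index.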

[1] = gametocyte stage: Stage I viability index
[2] = gametocyte stage: Stage II viability index
[3] = gametocyte stage: Stage III viability index
[4] = gametocyte stage: Stage IV viability index
[5] = gametocyte stage: Stage V viability index

| Compound | viability index [1] | viability index [2] | viability index [3] | viability index [4] | viability index [5] |
| --- | --- | --- | --- | --- | --- |
| CC1CN(C(=O)c2sc3ccccc3c2Cl)CC(C)O1 (stereo not given) | 0.768 | 0.756 | 0.97 | 0.912 | 0.989 |
| Cc1ccc(C(=O)c2oc3ccc4c(C)cc(=O)oc4c3c2C)cc1 | 1.1 | 0.932 | 0.905 | 1.04 | 1.08 |
| COCCn1c(C)nc2ccccc2c1=O | 0.825 | 0.879 | 0.733 | 0.711 | 0.418 |
| O=C(NC(c1ccccc1)c1ccc2cccnc2c1O)c1ccccc1 (stereo not given) | 0.00552 | 0.029 | 0.0453 | 0.103 | 0.0769 |
| CCc1ccc(Nc2cc(C)nc3nc(C)nn23)cc1 | 0.925 | 0.736 | 1.01 | 1.1 | 1.1 |
| COc1cc(C(=O)ON=C(N)Cc2cccc3ccccc23)cc(OC)c1OC | 0.0175 | 0.0391 | 0.157 | 0.12 | 0.0909 |
| COc1ccc2c(=O)cc(C(Cl)(Cl)Cl)oc2c1 | 0.0166 | 0.146 | 0.512 | 0.623 | 0.56 |
| CCCCC(O)(c1ccc(Cl)cc1)C(CN1CCOCC1)c1ccc(Cl)cc1 (stereo not given) | 0.941 | 0.896 | 0.871 | 0.763 | 0.701 |
| COc1ccc(CN2CCCC(C(=O)c3ccc(C(F)(F)F)cc3)C2)c(O)c1 (stereo not given) | 0.049 | 0.0866 | 0.365 | 0.554 | 0.779 |
| CCCCCCOC(=O)C1=C(C)NC(=O)NC1c1ccccc1F (stereo not given) | 0.924 | 0.896 | 1.03 | 1.04 | 1.13 |
| O=C(O)C1Cc2c([nH]c3ccccc23)C(c2ccc(Cl)cc2Cl)N1 (stereo not given) | 1.04 | 0.891 | 1.08 | 1.05 | 0.967 |
| CC(C)(C)c1ccc(C(=O)Nc2nc3ccccc3s2)cc1 | 0.787 | 0.834 | 0.813 | 0.812 | 0.736 |
| COc1ccc(NC(=O)C2c3ccccc3C(=O)N(CC(C)C)C2c2cccs2)cc1Cl (stereo not given) | 0.0453 | 0.00483 | 0.0636 | 0.24 | 0.11 |
| CC1CCCCN1CCCNC(=O)c1ccc2c(c1)sc1nc(-c3ccc(F)cc3)cn12 (stereo not given) | 0.113 | 0.443 | 1.05 | 1.2 | 1 |
| CCCCc1c(C)nc2c(OC)cccc2c1O | 1.07 | 0.942 | 1.03 | 0.954 | 1.1 |
| CCCCc1ccc(NS(=O)(=O)c2cc3c4c(c2)CCN4C(=O)CC3)cc1 | 0.98 | 0.982 | 0.992 | 1.12 | 1.07 |
| CCOc1ccc(Nc2ccnc3cc(Cl)ccc23)cc1 | 0.0699 | 0.411 | 0.852 | 0.728 | 0.558 |
| COc1ccc(C(=O)C(CCC(CNC(C)(C)C)C(=O)c2ccc(OC)cc2)CNC(C)(C)C)cc1 (stereo not given) | 0.811 | 0.698 | 0.548 | 0.418 | 0.117 |
| FC(F)(F)c1ccc(Nc2nnnc3ccccc23)cc1 | 0.604 | 0.736 | 0.921 | 0.72 | 0.868 |
| Cc1cc(C)cc(Nc2cc(C)nc3nc(C(F)(F)F)nn23)c1 | 1.02 | 1.07 | 1.18 | 0.869 | 0.835 |

| Compound | viability index [1] | viability index [2] | viability index [3] | viability index [4] | viability index [5] |
| --- | --- | --- | --- | --- | --- |
| CC1(c2ccccc2)Nc2ccccc2-c2nc3ccccc3n21 (stereo not given) | 0.183 | 0.109 | 0.298 | 0.498 | 0.0659 |
| Cc1ccccc1OCCSc1nc2ccc(NC(=O)c3ccccc3)cc2s1 | 0.83 | 0.863 | 0.944 | 0.835 | 0.922 |
| CCOc1ccccc1CN1CCc2nc3cc(C(C)(C)C)nn3c(O)c2C1 | 0.89 | 0.7 | 0.583 | 0.737 | 0.597 |
| O=C1C2=C(Nc3ccccc3SC2c2ccccc2)c2ccccc21 (stereo not given) | 0.678 | 0.794 | 0.742 | 0.623 | 0.662 |
| CCOC(=O)C1(Cc2ccccc2)CCN(Cc2cccc(OC)c2O)CC1 | 0.0586 | 0.0716 | 0.404 | 0.522 | 0.649 |
| CCOc1ccc(CCNC(=O)c2cccs2)cc1OCC | 1.14 | 0.896 | 1.1 | 0.884 | 0.593 |
| COc1cccc(O)c1CN1CCC2(CCCN(Cc3ccc(F)cc3)C2)C1 (stereo not given) | 0.0144 | 0.0986 | 0.446 | 0.602 | 0.615 |
| Oc1c2c(nc3ccccc13)CCCC2 | 0.828 | 0.959 | 0.985 | 0.87 | 0.961 |
| CSc1ccccc1C(=O)Nc1nc(-c2ccccn2)cs1 | 0.242 | 0.181 | 0.321 | 0.362 | 0.132 |
| Brc1ccc(Nc2nc3ccccc3nc2Nc2ccc(Br)cc2)cc1 | 0.0192 | 0.00916 | 0.0204 | 0.0222 | 0.104 |
| Fc1ccc2[nH]c3c(NCCCN4CCOCC4)ncnc3c2c1 | 0.053 | 0.564 | 0.873 | 0.866 | 0.78 |
| CCOC(=O)C1=C(c2ccccc2)N=c2sc(=Cc3cc(C)n(-c4ccc(F)cc4)c3C)c(=O)n2C1c1cccc(OC)c1OC (stereo not given) | 0.806 | 0.787 | 0.996 | 0.839 | 0.703 |
| O=C(CCl)NCCOc1ccc(Cl)cc1Cl | 0.732 | 0.629 | 0.813 | 0.769 | 0.675 |
| CCCn1c(=N)c(C(=O)NC2CCCCC2)cc2c(=O)n3cccc(C)c3nc21 | 0.45 | 0.612 | 1.06 | 0.981 | 0.805 |
| CN(C)c1ccc(C(O)(c2ccc(N(C)C)cc2)c2ccc(N(C)C)cc2)cc1 | 0.157 | 0.0203 | 0.0948 | 0.0608 | 0.11 |
| CC1CCN(Cc2c(O)ccc3cc(-c4nc5ccccc5s4)c(=O)oc23)CC1 | 0.706 | 0.705 | 0.925 | 0.864 | 1 |
| CCOc1cc(Cl)c(C(C)NC(=O)c2cccc(OC)c2)cc1OCC (stereo not given) | 0.0343 | 0.121 | 0.143 | 0.298 | 0.231 |
| Cc1ccc(OCCCCCCNCCO)c(C)c1 | 1.13 | 1.04 | 1.05 | 0.934 | 0.909 |
| CCCCOc1ccc(C(=O)Nc2cc(C)on2)cc1 | 1.02 | 0.815 | 0.973 | 0.942 | 0.78 |
| CCCCCCC(O)(c1ccc(F)cc1)C(CN1CCOCC1)c1ccccc1 (stereo not given) | 0.871 | 0.694 | 0.879 | 0.93 | 0.831 |

| Compound | viability index [1] | viability index [2] | viability index [3] | viability index [4] | viability index [5] |
| --- | --- | --- | --- | --- | --- |
| CCN(CC)CCNc1ccnc2cc3ccccc3cc12 | 0.0323 | 0.0591 | 0.106 | 0.0475 | 0.039 |
| Cc1ccc2c(C)nc(Nc3nc(C)cc(-c4ccccc4)n3)nc2c1 | 0.169 | 0.3 | 0.318 | 0.231 | 0.0519 |
| CCOc1cc(Cl)c(C(C)NC(=O)c2ccccc2)cc1OCC (stereo not given) | 0.728 | 0.781 | 0.819 | 1.03 | 0.901 |
| CCCCNCC(O)(c1ccc(Cl)cc1)c1ccc(Cl)cc1 | 0.00663 | 0.0541 | 0.364 | 0.422 | 0.396 |
| COc1ccc(-c2nc(N3CCN(C(=O)C4CCCCC4)CC3)c3c4c(sc3n2)CCCC4)cc1 | 1.05 | 0.922 | 1.06 | 0.915 | 0.779 |
| CCCCCn1c(=N)n(CC(O)COc2cccc(C)c2)c2ccccc21 (stereo not given) | 0.0988 | 0.0949 | 0.32 | 0.459 | 0.221 |
| CCOC(=O)c1cn(CC)c2cc(N(C)CCc3ccc(OC)c(OC)c3)c(F)cc2c1=O | 0.63 | 0.723 | 0.912 | 0.827 | 0.923 |
| O=C1c2ccccc2-c2nnc(-c3ccc(Br)cc3)cc21 | 0.844 | 0.875 | 0.783 | 0.873 | 0.87 |
| COCCNCC(O)Cn1c2ccc(Cl)cc2c2cc(Cl)ccc21 (stereo not given) | 0.105 | 0.0937 | 0.407 | 0.511 | 0.429 |
| Cn1c(=O)c2cc(C(=O)NCCCN3CCCCCC3)sc2c2ccccc21 | 1.01 | 0.857 | 0.926 | 0.957 | 0.725 |
| Cc1ccc2nc(C)cc(Nc3cccc(C(F)(F)F)c3)c2c1 | 0.325 | 0.504 | 0.803 | 0.829 | 0.857 |
| CN(C)c1ccc(N2C(N)=NC(N)=NC2(C)C)cc1 | 1.05 | 0.931 | 1.04 | 1.05 | 1.21 |
| CC1=C(CC(=O)c2cccc([N+](=O)[O-])c2)C(=O)c2ccccc2C1=O | 0.00612 | 0.00167 | 0.0706 | 0.196 | 0.234 |
| Cc1ccc(Cl)cc1N1CCN(CCCNC(=O)C2CCN(c3nc4ccccc4[nH]3)CC2)CC1 | 0.158 | 0.517 | 0.628 | 0.426 | 0.407 |
| COc1ccc(NC(=O)C2c3ccccc3C(=O)N(CC(C)C)C2c2cccs2)cc1 (stereo not given) | 0.0343 | 0.0087 | 0.0354 | 0.216 | 0.0549 |
| CCOC(=O)c1cnc2ccc(OC)cc2c1NCc1ccccc1 | 0.309 | 0.535 | 0.991 | 0.835 | 0.87 |
| CCN(CC)CCCNc1ccnc2cc3ccccc3cc12 | 0.0594 | 0.485 | 0.972 | 0.946 | 1.1 |
| CCc1ccc(Nc2cc(C)c3ccc(O)cc3n2)cc1 | 0.238 | 0.256 | 0.706 | 0.827 | 0.945 |
| COc1cccc(Nc2nc(N)c3ccccc3n2)c1 | 0.131 | 0.524 | 0.786 | 0.797 | 0.649 |
| O=C(Nc1ccc(-c2nc3cc(NC(=O)c4ccc(Cl)cc4)ccc3[nH]2)cc1)c1ccc(Cl)cc1 | 0.0481 | 0.00583 | 0.0176 | 0.00316 | 0 |
